Source: PubChem BioAssay AID1159580 (chemical genetic matrix, 2015)
Several values for one entry are separate records, joined by “and”; a condition that tells them apart may be missing. Equal values may be shown once. The campaign covered roughly 5,500 compounds. About 2,000 (36%) were called active. Roughly 18% stayed inconclusive and do not appear here. No stated cut-off is given here; in the data, active means normalized growth mostly below about 0.91 (no sharp cut-off); inconclusive means no clear call, values can overlap the other calls; inactive means mostly above about 0.92. Some of the results follow.

Experiment: chemical genetic growth profiling, strain panel (AID 1159580);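 further: tested at 20 µM; growth read once vehicle control cultures reached saturation at 30 °C; 1 = growth at the plate median or of vehicle wells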
Conditions: S. cerevisiae deletion strains, growth OD

Measured: normalized growth

N[C@H](Cc1ccccc1)C(=O)O
inactive: locus YAL013W, strain DEP1, stronger effect = lower value 1.02 | locus YAL021C, strain ccr4, stronger effect = lower value 1.01 | locus YAL026C, strain drs2, stronger effect = lower value 1 | locus YAL030W, strain snc1, stronger effect = lower value 1.01 | locus YBL061C, strain skt5, stronger effect = lower value 1 | locus YBR009C, strain hhf1, stronger effect = lower value 0.968 | locus YBR021W, strain FUR4, stronger effect = lower value 0.98 | locus YBR023C, strain chs3, stronger effect = lower value 1.01 | locus YBR171W, strain sec66, stronger effect = lower value 0.99 | locus YBR229C, strain ROT2, stronger effect = lower value 1.01 | locus YBR231C, strain swc5, stronger effect = lower value 0.971 | locus YBR279W, strain paf1, stronger effect = lower value 0.999 | locus YCL011C, strain gbp2, stronger effect = lower value 1 | locus YCL016C, strain dcc1, stronger effect = lower value 1.03 | locus YCL029C, strain bik1, stronger effect = lower value 1 | locus YCL069W, strain vba3, stronger effect = lower value 0.988 | locus YCR088W, strain abp1, stronger effect = lower value 0.987 | locus YDL005C, strain med2, stronger effect = lower value 0.997 | locus YDL035C, strain GPR1, stronger effect = lower value 1.02 | locus YDL040C, strain nat1, stronger effect = lower value 1 | locus YDL074C, strain BRE1, stronger effect = lower value 1.05 | locus YDL101C, strain DUN1, stronger effect = lower value 1.01 | locus YDL134C, strain PPH21, stronger effect = lower value 1.01 | locus YDL185W, strain tfp1, stronger effect = lower value 1 | locus YDL192W, strain arf1, stronger effect = lower value 1.01 | locus YDR001C, strain nth1, stronger effect = lower value 0.987 | locus YDR069C, strain doa4, stronger effect = lower value 0.997 | locus YDR101C, strain arx1, stronger effect = lower value 1.01 | locus YDR137W, strain rgp1, stronger effect = lower value 0.982 | locus YDR150W, strain NUM1, stronger effect = lower value 1.02 | locus YDR159W, strain sac3, stronger effect = lower value 0.935 | locus YDR162C, strain NBP2, stronger effect = lower value 1.02 | locus YDR195W, strain ref2 0.961 | locus YDR297W, strain sur2, stronger effect = lower value 1 | locus YDR318W, strain mcm21, stronger effect = lower value 0.993 | locus YDR334W, strain swr1, stronger effect = lower value 0.946 | locus YDR335W, strain msn5, stronger effect = lower value 0.994 | locus YDR388W, stronger effect = lower value 1.01 | locus YDR392W, strain spt3, stronger effect = lower value 0.965 | locus YDR502C, strain sam2, stronger effect = lower value 1 | locus YEL003W, strain gim4, stronger effect = lower value 0.983 | locus YEL037C, strain rad23, stronger effect = lower value 0.976 | locus YEL061C, strain CIN8 (second series), stronger effect = lower value 0.962 | locus YEL061C, strain CIN8, stronger effect = lower value 1.01 | locus YER015W, strain faa2, stronger effect = lower value 0.993 | locus YER016W, strain bim1, stronger effect = lower value 1.02 | locus YER110C, stronger effect = lower value 1 | locus YER111C, strain swi4, stronger effect = lower value 0.999 | locus YER155C, strain BEM2 (second series), stronger effect = lower value 0.99 | locus YER155C, strain BEM2, stronger effect = lower value 1 | locus YER167W, strain BCK2, stronger effect = lower value 1.01 | locus YFR010W, strain ubp6, stronger effect = lower value 0.942 | locus YGL078C, strain dbp3, stronger effect = lower value 1.02 | locus YGL086W, strain mad1, stronger effect = lower value 1.01 | locus YGL167C, strain pmr1, stronger effect = lower value 0.983 | locus YGL173C, strain kem1, stronger effect = lower value 0.97 | locus YGL227W, strain vid30, stronger effect = lower value 0.98 | locus YGL240W, strain doc1, stronger effect = lower value 0.955 | locus YGL248W, strain PDE1, stronger effect = lower value 1 | locus YGL253W, strain hxk2, stronger effect = lower value 1 | locus YGR078C, strain PAC10, stronger effect = lower value 1.05 | locus YGR135W, strain pre9, stronger effect = lower value 1 | locus YGR229C, strain SMI1, stronger effect = lower value 1.03 | locus YGR252W, strain gcn5, stronger effect = lower value 0.935 | locus YHR013C, strain ard1, stronger effect = lower value 1 | locus YHR027C, strain rpn1, stronger effect = lower value 0.996 | locus YHR030C, strain SLT2, stronger effect = lower value 1.02 and 1.05 | locus YHR079C, strain IRE1 (second series), stronger effect = lower value 1.01 | locus YHR079C, strain IRE1, stronger effect = lower value 1.06 | locus YHR094C, strain hxt1, stronger effect = lower value 1 | locus YHR129C, strain ARP1, stronger effect = lower value 1.01 | locus YHR142W, strain chs7, stronger effect = lower value 0.992 | locus YHR200W, strain rpn10, stronger effect = lower value 1 | locus YIL066C, strain RNR3, stronger effect = lower value 1.02 | locus YIL073C, strain SPO22, stronger effect = lower value 1.04 | locus YIL125W, strain kgd1, stronger effect = lower value 0.994 | locus YIR030C, strain dcg1, stronger effect = lower value 1.02 | locus YJL092W, strain hpr5, stronger effect = lower value 1 | locus YJL095W, strain BCK1 (second series), stronger effect = lower value 0.996 | locus YJL095W, strain BCK1, stronger effect = lower value 1.02 and 1.05 | locus YJL115W, strain asf1, stronger effect = lower value 0.979 | locus YJL129C, strain trk1, stronger effect = lower value 1 | locus YJL134W, strain LCB3, stronger effect = lower value 1.01 | locus YJL154C, strain vps35, stronger effect = lower value 0.977 | locus YJL164C, strain tpk1, stronger effect = lower value 0.979 | locus YJL166W, strain qcr8, stronger effect = lower value 0.981 | locus YJL168C, strain set2, stronger effect = lower value 0.992 | locus YJL187C, strain SWE1 (second series), stronger effect = lower value 1.02 | locus YJL187C, strain SWE1, stronger effect = lower value 1.02
